Data reported in the supplement of paper PMC13380429.

Tested on: Vero E6 infected with SARS-CoV-2
Assay: inhibition of SARS-CoV-2 cytopathic effect; higher = more antiviral protection, active = above 15
Details: 48 h

Measured: inhibition of SARS-CoV-2 cytopathic effect

NC(=O)c1ncn([C@@H]2O[C@H](CO)[C@@H](O)[C@H]2O)n1 [ribavirin]
inactive: 1 nM -5.15% | 8.33 nM -3.9% | 100 nM -6.04% | 833.33 nM -0.66% | 10000 nM 4.23%

COc1cc2c(cc1OC)[C@@H](Cc1cc(OC)c(OC)c(OC)c1)[N+](C)(CCCOC(=O)CC/C=C/CCC(=O)OCCC[N+]1(C)CCc3cc(OC)c(OC)cc3[C@H]1Cc1cc(OC)c(OC)c(OC)c1)CC2 (stereo not given in full) [mivacurium]
inactive: 1 nM -2.73% | 8.33 nM -1.95% | 100 nM 2.74% | 833.33 nM 3.32% | 10000 nM 0.83%

CCOc1cc(N2CCC(O)CC2)ccc1Nc1ncc2c(n1)N(C)c1ccccc1C(=O)N2C
inactive: 1 nM 1.68% | 8.33 nM 1.49% | 100 nM 1.28% | 833.33 nM -1.36% | 10000 nM -1.31%

CC(C)C(N)=O [isobutyramide]
inactive: 1 nM 4.35% | 8.33 nM 1.02% | 100 nM 2.22% | 833.33 nM 2.44% | 10000 nM 0.68%

CCCOc1ccc2[nH]c(NC(=O)OC)nc2c1 [oxibendazole]
inactive: 1 nM -2.12% | 8.33 nM -0.7% | 100 nM -0.63% | 833.33 nM -2.39% | 10000 nM -0.04%

C[C@@H]1CN(c2c(F)c(F)c3c(=O)c(C(=O)O)cn(C4CC4)c3c2F)C[C@H](C)N1 [orbifloxacin]
inactive: 1 nM -6.82% | 8.33 nM -2.82% | 100 nM -5.64% | 833.33 nM -4.29% | 10000 nM -4.52%
